Results: the supplement of paper PMC3334620
Over roughly 33,000 sequences, “E-score (-0.5 to 0.5)” has its median near -0.012; the highest 2% begin near 0.29. Many of the other results were omitted from the sample, so the highest values are more common in it than they were.

Each sequence was assayed against T1, Ybr033w (UniProt P38073) (assay: PBM E-score (8-mer binding enrichment) (E-score (-0.5 to 0.5)); higher = stronger / more preferred TF binding). Details: protein concentration: 200 nM; construct: GST-full length.
T1 sequence: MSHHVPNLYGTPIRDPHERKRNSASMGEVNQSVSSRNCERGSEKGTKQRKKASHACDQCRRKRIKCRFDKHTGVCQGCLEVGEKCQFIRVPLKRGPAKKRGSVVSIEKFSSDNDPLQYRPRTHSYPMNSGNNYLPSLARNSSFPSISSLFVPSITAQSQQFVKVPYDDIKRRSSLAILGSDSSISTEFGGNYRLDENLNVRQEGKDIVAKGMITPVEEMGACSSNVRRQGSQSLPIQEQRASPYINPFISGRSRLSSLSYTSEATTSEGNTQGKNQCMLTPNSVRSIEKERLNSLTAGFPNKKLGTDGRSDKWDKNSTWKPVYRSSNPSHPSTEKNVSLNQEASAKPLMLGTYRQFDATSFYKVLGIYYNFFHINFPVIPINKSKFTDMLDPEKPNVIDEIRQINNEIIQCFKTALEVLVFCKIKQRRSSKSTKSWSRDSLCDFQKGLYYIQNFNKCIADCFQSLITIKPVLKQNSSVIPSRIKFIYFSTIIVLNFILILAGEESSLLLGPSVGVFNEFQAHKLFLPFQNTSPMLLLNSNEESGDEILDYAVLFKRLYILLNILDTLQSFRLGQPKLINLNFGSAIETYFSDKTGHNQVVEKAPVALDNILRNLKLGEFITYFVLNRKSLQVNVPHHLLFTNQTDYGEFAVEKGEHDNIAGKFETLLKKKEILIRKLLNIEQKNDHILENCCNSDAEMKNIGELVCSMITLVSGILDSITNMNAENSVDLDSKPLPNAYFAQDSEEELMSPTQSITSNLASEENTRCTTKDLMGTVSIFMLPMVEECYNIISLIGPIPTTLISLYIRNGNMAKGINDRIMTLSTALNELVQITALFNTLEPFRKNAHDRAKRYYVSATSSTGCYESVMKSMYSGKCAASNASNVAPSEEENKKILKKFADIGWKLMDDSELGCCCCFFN
Description: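 Universal 'all 10-mer' protein binding microarrays (Agilent AMADID 015681) probed with GST-tagged S. cerevisiae TFs (full-length or DBD) made by in vitro transcription/translation (PURExpress), about 100-200 nM. Bound TF was detected with fluorescent anti-GST. Each ungapped 8-mer (which stands for itself and its reverse complement) is scored by the PBM enrichment score (E-score), a modified Wilcoxon-Mann-Whitney statistic from -0.5 to +0.5, computed with the Universal PBM Analysis Suite. Scale: above 0.35 generally sequence-specific binding.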

Row | Sequence | PBM E-score
1 | AGGACAAA | 0.17
2 | ACCAGGTA | -0.225
3 | GTCGGCCA | -0.277
4 | ATACCATG | -0.0754
5 | GAGTAGTA | 0.163
6 | GTATAAAC | 0.158
7 | ATGGGGTG | -0.195
8 | AACAAGTG | 0.127
9 | ACGGATCA | 0.236
10 | AAATATCT | 0.295
11 | GGGGAGGA | -0.205
12 | AATTATTG | 0.274
13 | ATTCAGAC | 0.0909
14 | GGGATAAC | 0.00039
15 | ATATTATG | 0.315
16 | AACCTTTC | -0.0863
17 | ATAAAATC | 0.226
18 | CACTAATA | 0.0444
19 | GAGAGTCA | -0.0369
20 | GGACACAA | 0.163
21 | AATGTAAG | 0.288
22 | AAAATAGA | 0.332
23 | GTCTTTGA | -0.0431
24 | AATATTAC | 0.283
25 | ACGATACA | 0.0132

Row | Sequence | PBM E-score
26 | GAATTATA | 0.307
27 | AGCCCTCG | -0.314
28 | AACCAAAT | 0.228
29 | GAGAATGA | 0.122
30 | CGGAATAA | 0.468
31 | AATGCATT | 0.31
32 | TGAACAAA | 0.284
33 | ACAATTAT | 0.328
34 | CCTACCGC | -0.292
35 | ATATTTAG | 0.321
36 | GTAATCCA | 0.0788
37 | GATACCAC | 0.066
38 | TGCTATAA | 0.0493
39 | AATGATTC | 0.306
40 | GAGCTGCA | -0.284
41 | ATGGAAAT | 0.175
42 | CACACTAA | 0.299
43 | CGTATAAA | 0.291
44 | ATCAATAA | 0.321
45 | AATGATCC | 0.421
46 | AAAAAAGT | 0.353
47 | ATATTTTG | 0.234
48 | CTATATAG | 0.0604
49 | AGCATACG | -0.0246
50 | GATCGAGC | -0.00942

Row | Sequence | PBM E-score
51 | TTAGATAA | 0.218
52 | CTAGAGGA | -0.102
53 | CTTATTTC | 0.235
54 | GACATCAA | 0.0415
55 | ACGATCTA | -0.0695
56 | AGATACAG | 0.22
57 | CATATTCA | 0.0595
58 | AATAACAC | 0.222
59 | CCAAGCGA | -0.0712
60 | ATTATCGA | 0.0687
61 | AATTTTTA | 0.256
62 | AATTGATC | 0.354
63 | ATAATTAT | 0.372
64 | AGTGGACA | 0.0894
65 | CAAGGAAA | 0.162
66 | TGAAGGAA | 0.211
67 | CAATATAA | 0.284
68 | AATACAAA | 0.302
69 | ACCAAAAT | 0.111
70 | ATAAAGTG | 0.244
71 | GTAGTAAA | 0.188
72 | AATTGTTG | 0.114
73 | GCCGGAAC | 0.205
74 | TTCAAAAA | 0.239
75 | ATACCTAT | 0.102

Row | Sequence | PBM E-score
76 | ATTAAGCC | 0.0562
77 | ATTAACCG | 0.295
78 | ACGACTCC | 0.0443
79 | ACTAAATC | 0.278
80 | AAAATTAT | 0.358
81 | CAAAAATC | 0.236
82 | AAATTTTC | 0.258
83 | AGCCCACG | -0.202
84 | ATATTTCG | 0.269
85 | CGAACATA | 0.2
86 | CTTCGCCC | -0.143
87 | AATAGTGG | 0.0387
88 | AGTAGATA | 0.311
89 | GACACATC | -0.11
90 | ATTCCGAC | 0.157
91 | AATGATAT | 0.298
92 | AGCTAAGG | -0.119
93 | ATAATGGG | 0.152
94 | GGTTAAGA | 0.0725
95 | AGTGCTTA | -0.00926
96 | CGGATATC | 0.0386
97 | AAATCCGA | 0.12
98 | TTTAAAAA | 0.149
99 | ATCTTTGG | 0.0693
100 | ATTTAGTA | 0.376

Row | Sequence | PBM E-score
101 | GAATACTC | 0.0489
102 | ATTATATG | 0.289
103 | GTTGTAGA | 0.00414
104 | AATTGACG | -0.0634
105 | ATTATTCA | 0.231
106 | CGTAGATA | 0.0341
107 | AAACTGGA | 0.0838
108 | GCTATTAA | 0.201
109 | AATTTACT | 0.311
110 | ACGGAACT | 0.0148
111 | AGTATTCC | 0.161
112 | ACTATTGA | 0.243
113 | GGTTCTGA | -0.0472
114 | CACTTGCA | -0.0412
115 | ACTTACTC | 0.0333
116 | ATTCCACA | 0.335
117 | ACTTGATG | 0.218
118 | ACAATCCG | 0.0606
119 | ATATTCCC | 0.329
120 | CTTGCATC | -0.144
121 | TAATTCTA | 0.288
122 | CTGCTCTC | -0.153
123 | TTGTTAAA | 0.0557
124 | GGACGCGA | -0.0773
125 | CAGTGAAA | 0.126

Row | Sequence | PBM E-score
126 | TCGGAAGA | 0.193
127 | CATTCCGA | 0.15
128 | AACAAGTC | 0.0761
129 | ACAAAAGT | 0.0857
130 | ACGGAAAC | -0.12
131 | GTAATTAC | 0.218
132 | AGTATACA | 0.185
133 | AGTTAGAA | 0.0705
134 | AGCAAAAA | 0.319
135 | CAACGATA | 0.187
136 | AACAATCG | 0.0843
137 | AAAATACG | 0.171
138 | AATTATCT | 0.264
139 | ACGGTATG | -0.0502
140 | CACTAGTA | 0.0533
141 | GTGCGACA | -0.235
142 | GAGACCAA | 0.0622
143 | AATAGTAT | 0.293
144 | ATTATTAG | 0.152
145 | AAGGGGAT | -0.0478
146 | CATTAAAA | 0.319
147 | CAATTATC | 0.365
148 | AGATCTTG | -0.00564
149 | TAAGTTAA | 0.206
150 | AAAATTCA | 0.359

Row | Sequence | PBM E-score
151 | TTGAAAAA | 0.237
152 | ATCTTCCA | 0.249
153 | ATTTCTTC | 0.313
154 | ATTTTATG | 0.186
155 | AATAGTCC | -0.0436
156 | CAGTGATA | 0.0511
157 | CTCTAGGC | -0.153
158 | TGATACCA | 0.092
159 | CTAGCATA | 0.137
160 | GGTGGTAC | -0.231
161 | GAGTATCA | 0.0233
162 | CGAAGCGA | -0.0591
163 | AGTAATAA | 0.18
164 | AGAAGAAA | 0.0907
165 | AACTACTC | 0.119
166 | CGTGGAAA | 0.182
167 | AGTATTAA | 0.295
168 | ATGAACAT | 0.217
169 | ACATAATC | 0.205
170 | AGCTCACG | -0.088
171 | ATTTTCTG | 0.0635
172 | AACGCTTG | -0.194
173 | CAAATTTA | 0.237
